Each structure is given as a SMILES string. About 1,700 (0.52%) of roughly 330,000 compounds were called active. Many of the other results were omitted from the sample, so actives are more common in it than they were. Values without a mark were called inactive. Cut-off read from the data, not from the text of the source: active = inhibition above about 50%; inactive = the rest.

From PubChem BioAssay AID435003 (Sanford-Burnham Center for Chemical Genomics, 2010) come the findings set out here.

The assay can be described thus: inhibitors of induced NF-kB luciferase reporter, primary screen, TCR NF-kB activation inhibitor project, cell-based, luminescence, uHTS (AID 435003). The settings on record: Jurkat, PMA/ionomycin-induced NF-kB luciferase reporter, at 4 µM, active compounds read high. On the technique in general: Reporter assays use an easily measured gene product as a stand-in for the process of interest.
What is called inhibition is the change of the read-out against control, counted positive when it falls. For the compound `CC1Cc2cc(/C(O)=C3\C(=O)C(=O)N(Cc4cccnc4)C3c3ccccc3F)ccc2O1` (stereo not drawn), the inhibition was -14.7%.

On to `O=C(N/N=C/c1ccc(O)c(O)c1)C1c2ccccc2Oc2ccccc21`, for which the inhibition is 2.58%.

For the compound `OCCCNc1nccc(-c2cc(Nc3cccc(Cl)c3)ncn2)n1`, the inhibition was 98.5% (active).

Regarding `O=[N+]([O-])/C=C1\CCCCCN1`, the inhibition was -12.2%. The figure for `C/C(=N\NC(=O)c1ccccc1F)c1ccccn1` is 90.2% (active); for `O=C(O)c1cc2c(cc1NC(=O)c1c(F)cccc1Cl)OCCCO2` it is 17.5%. On to `O=C(Nc1ccc(CSc2ccccc2)cc1)c1ccc(CN2CCOCC2)cc1`, for which the inhibition was 69% (active). The figure for `COc1ccccc1NS(=O)(=O)c1ccc(C(=O)N2CCN(c3ccccc3O)CC2)cc1` is -3.42%; for `COCCNC(=O)c1ccc(Cn2c(SCC(=O)NCC3CCCO3)nc3ccc(Br)cc3c2=O)cc1` (stereo not drawn) it is 23.7%. The figure for `COc1ccc(NC(=O)N(C)C[C@H]2Oc3ccc(NC(=O)C4CC4)cc3C(=O)N([C@H](C)CO)C[C@@H]2C)cc1` is -11.5%; for `COC(=O)C1C(=O)c2c([nH]c(C(=O)OCCSC)c2C)CC1C` (stereo not drawn) it is -39.9%. As for `O=C(NCc1ccc2c(c1)OCO2)c1cc([N+](=O)[O-])ccc1N1CCOCC1`, the inhibition was 60.2% (active). The result for `Oc1ccccc1CN1CCN(C(c2ccccc2)c2ccccc2)CC1` reads -10.4%.

With `NC(N)=N/N=C/c1ccc(OCc2ccc(Cl)cc2Cl)cc1`, the inhibition was 59% (active). As for `COCCOC(=O)c1[nH]c2c(c1C)C(=O)CC(c1ccc(OC)cc1)C2` (stereo not drawn), the inhibition is -19.4%. The result for `CC(C)Cc1cc(C(=O)Nc2cc(Br)ccc2O)no1` reads -28.3%; that for `O=C1NC(c2cc3c(cc2Cl)OCO3)Oc2ccccc21` (stereo not drawn), -7.28%.

For the compound `Cc1ccc(O)c(NC(=O)c2cc(-c3ccco3)on2)c1`, the inhibition was 96.2% (active). With `Cc1ccc(O)c(NC(=S)NC(=O)COc2ccc(Br)cc2)c1`, the inhibition is 14.2%. The result for `N/C(=N\OC(=O)N1c2ccccc2Sc2ccccc21)c1ccc(Br)cc1` reads 77% (active); that for `COc1ccc(NC(=O)c2nc(-n3nc(C)cc3C)ccc2Cl)cc1Cl`, -8.27%; that for `CC(C)(C)Nc1c(-c2cccs2)nc2ccccn12`, -10.6%. The figure for `Cc1cccc(NC(=O)c2cc(S(=O)(=O)N3CCC4(CC3)OCCO4)ccc2F)c1` is 4.99%; for `Cc1ccc(S(=O)(=O)N2CCCCC2)cc1C(=O)N(C)CC(=O)Nc1cccc(F)c1` it is 0.943%. Turning to `Cc1ccc2nsnc2c1NC(=O)c1ccccc1[N+](=O)[O-]`, the inhibition was 10.9%. Turning to `COc1ccc(NCc2nnc(SCc3ccccc3)n2-c2ccc(OC)cc2)cc1`, the inhibition was -6.88%. Take `COc1cc2c(cc1OC)CN(C(=O)c1ccc(S(=O)(=O)N3CCCCCC3)cc1)CC2`: the inhibition was 12.2%.

Regarding `Cc1c(/C=N/N2C(=O)C3C4C=CC(C4)C3C2=O)c2ccccc2n1C` (stereo not drawn), the inhibition was -10.4%. Consider `O=c1cc(-c2ccccc2)[nH]c2cc(F)ccc12`, for which the inhibition is 61.5% (active).

For the compound `C=CCn1c(C)cc(C2=NNC(=NCC)SC2)c1C`, the inhibition was 67.2% (active). The figure for `COc1ccc(/C=N/NC(=O)c2ccncc2)cc1CN1CCCc2ccccc21` is 16.1%. Turning to `Cc1c(Br)c([N+](=O)[O-])nn1C(C)C(=O)Nc1nccs1` (stereo not drawn), the inhibition is 22.7%. The figure for `COc1ccc(C(C)=O)cc1CSc1nc2nc(C)cc(C)n2n1` is 5.26%; for `Cc1ccc(O)c(NC(=O)COc2cc(C)ccc2C)c1` it is 61.3% (active). Turning to `Cc1cc(C(=O)N/N=C/c2ccccn2)c2ccccc2n1`, the inhibition is 3.68%. As for `COc1ccc2cc1Oc1ccc(cc1)C[C@H]1c3cc(c(OC)cc3CCN1C)Oc1c(O)c(OC)cc3c1[C@H](C2)N(C)CC3`, the inhibition was 81.7% (active). The figure for `COc1ccc(N2CC(NS(=O)(=O)c3ccc4ccccc4c3)CC2=O)cc1` (stereo not drawn) is 4%; for `O=C(NCc1ccc2c(c1)OCO2)c1cc(F)c(F)cc1Cl` it is -12%. The result for `O=C(CSc1ncnc2scc(-c3ccccc3)c12)NCc1ccc2c(c1)OCO2` reads 1.29%; that for `Cc1ccc2c(=O)oc(N(C)C)nc2c1`, 1.31%. Take `Nc1cccnc1Sc1ccccc1`: the inhibition was 3.25%.

Regarding `COc1ccc(/C(C)=N\NC(=O)c2ccc(-c3ccccc3)cc2)c(F)c1`, the inhibition was -14.4%. `COc1ccc(NC(=O)CN2C(=O)COc3ccc(S(=O)(=O)N4CCOCC4)cc32)c(OC)c1`: the inhibition is 0.923%. As to `COC(c1ccccc1)c1nnc(CCC(=O)N2CCN(CCOc3ccccc3)CC2)o1` (stereo not drawn), the inhibition is 14.1%. The figure for `CC(C)(C)c1ccc(Oc2ccc(N)cc2)cc1` is 84.9% (active); for `CCOc1ccccc1-c1nc(CN2CCC(C(=O)N3CCOCC3)CC2)c(C)o1` it is 1.89%. In the case of `O=C(Nc1ccc(Br)cc1F)C1CC(=O)N(C2CCCCC2)C1` (stereo not drawn), the inhibition is -3.7%.

On to `COc1cccc(-n2c(=S)[nH]c3c(oc4ccccc43)c2=O)c1`, for which the inhibition was -22.5%. On to `CCN(CC(=O)Nc1ccc(OC)cc1)C(=O)CSCc1ccc(C)cc1`, for which the inhibition is -16.5%. The figure for `O=[N+]([O-])c1ccc(N2CCNCC2)cc1NCc1cccnc1` is 1.76%.

As for `COc1ccc(C)cc1NC(=O)C(OC(=O)c1cccc(S(=O)(=O)N(C)c2ccccc2)c1)c1ccccc1` (stereo not drawn), the inhibition is 10.1%. In the case of `Cc1cc(=O)oc2cc(OCCC[n+]3ccccc3)ccc12`, the inhibition was 3.92%.

Regarding `CCN(CC)CCn1cnc2c1c(=O)[nH]c(=O)n2Cc1ccccc1`, the inhibition is -2.97%.

As for `C=CCN(c1ccc(C(N)=O)cc1)S(C)(=O)=O`, the inhibition is -12.3%. Regarding `COc1ccccc1-n1nnnc1SCC(=O)NC(=O)Cc1ccccc1`, the inhibition is 4.18%.

Consider `CCCc1nnc(SCC(=O)Nc2ccc(C(=O)OCC)cc2)o1`, for which the inhibition is -1.45%. The result for `C=CCn1c(SCC(=O)NCCCO)nc2sc3c(c2c1=O)CCC3` reads 6.01%; that for `CC1(C(=O)O)CCC(C(=O)Nc2ccc(Cl)c(Cl)c2)C1(C)C` (stereo not drawn), -8.65%; that for `Oc1ccc(Br)cc1/C=N/Nc1ccccn1`, 32.4%. The figure for `Cc1c(C=O)c2ccccc2n1CCOc1ccccc1` is -14.6%; for `CC(=O)c1ccc(Oc2cc(C)nc(-n3nc(C)cc3C)n2)cc1` it is 51.8% (active).

For the compound `CC[n+]1c(C)n(-c2ccccc2)c2ccc(NC(C)=O)cc21`, the inhibition is 35.7%. The result for `CSc1nc(-c2ccccc2)nc(C(Cl)Cl)n1` reads 11%.
